# Measurements reported in article PMC7862700, “An all-to-all approach to the identification of sequence-specific readers for epigenetic DNA modifications on cytosine”.
# Tests used:
# Assay in all cases: DAPPL (digital affinity profiling via proximity ligation, sequencing); 10 mM Tris-HCl pH 7.5, 50 mM NaCl, 1 mM DTT, 4% glycerol, room temperature, 30 min; GST-TFs on glutathione beads, 16-mer random dsDNA library, 0.1% formaldehyde crosslink after washing; high values mean tight binding
# [1] = biological target: T1, ELK1 (Homo sapiens, UniProt P19419 1-428); details: protein: recombinant; tags: N-terminal GST; dsDNA, one strand shown
# T1 sequence: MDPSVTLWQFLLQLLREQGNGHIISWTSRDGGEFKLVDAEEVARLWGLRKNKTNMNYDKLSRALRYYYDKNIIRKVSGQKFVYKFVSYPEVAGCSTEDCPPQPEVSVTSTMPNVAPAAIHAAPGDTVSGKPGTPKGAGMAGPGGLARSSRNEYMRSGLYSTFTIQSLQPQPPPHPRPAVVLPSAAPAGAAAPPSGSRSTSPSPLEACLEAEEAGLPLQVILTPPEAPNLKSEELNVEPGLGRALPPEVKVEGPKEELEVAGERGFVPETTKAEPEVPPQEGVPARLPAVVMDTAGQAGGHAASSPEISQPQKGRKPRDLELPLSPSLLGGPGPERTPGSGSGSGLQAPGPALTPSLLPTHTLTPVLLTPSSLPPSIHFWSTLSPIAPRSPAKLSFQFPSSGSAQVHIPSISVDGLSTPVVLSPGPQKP
# Summary of the method: (§1)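 In yeast, human transcription factors were expressed with a GST fusion, then pulled down on glutathione beads and given DNA barcodes. Pooled with a tag-only sample, they were exposed to 200 nmole of a 16-mer random double-stranded DNA library (Tris/NaCl/DTT/glycerol buffer, room temperature, 30 min), washed, crosslinked with 0.1% formaldehyde, proximity-ligated using BsaI/T4 ligase for 1 h at 37 °C, PCR-amplified and read on an Illumina NextSeq500. Each hexamer's frequency of reads for a factor, divided by the matching frequency for the tag-only sample, gives the binding signal.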
# [2] = biological target: T2, GABPA (Homo sapiens, UniProt Q06546 1-454); details: protein: recombinant; tags: N-terminal GST; dsDNA, one strand shown
# T2 sequence: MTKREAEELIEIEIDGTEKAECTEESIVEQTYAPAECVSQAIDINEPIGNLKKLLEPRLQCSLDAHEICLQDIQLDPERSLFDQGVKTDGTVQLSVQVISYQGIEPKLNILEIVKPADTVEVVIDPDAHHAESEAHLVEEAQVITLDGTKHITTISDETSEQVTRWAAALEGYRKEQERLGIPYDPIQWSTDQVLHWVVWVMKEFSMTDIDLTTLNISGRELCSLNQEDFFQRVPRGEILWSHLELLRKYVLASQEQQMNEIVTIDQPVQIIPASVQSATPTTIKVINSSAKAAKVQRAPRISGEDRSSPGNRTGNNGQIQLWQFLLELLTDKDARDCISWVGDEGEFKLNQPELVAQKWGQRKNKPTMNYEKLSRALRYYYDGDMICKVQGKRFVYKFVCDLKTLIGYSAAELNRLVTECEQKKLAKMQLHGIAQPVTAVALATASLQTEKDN
# Summary of the method: as §1
# [3] = biological target: ELF1 (Homo sapiens, UniProt P32519 1-619); details: protein: recombinant; tags: N-terminal GST; dsDNA, one strand shown
# Sequence of ELF1 (P32519 whole entry): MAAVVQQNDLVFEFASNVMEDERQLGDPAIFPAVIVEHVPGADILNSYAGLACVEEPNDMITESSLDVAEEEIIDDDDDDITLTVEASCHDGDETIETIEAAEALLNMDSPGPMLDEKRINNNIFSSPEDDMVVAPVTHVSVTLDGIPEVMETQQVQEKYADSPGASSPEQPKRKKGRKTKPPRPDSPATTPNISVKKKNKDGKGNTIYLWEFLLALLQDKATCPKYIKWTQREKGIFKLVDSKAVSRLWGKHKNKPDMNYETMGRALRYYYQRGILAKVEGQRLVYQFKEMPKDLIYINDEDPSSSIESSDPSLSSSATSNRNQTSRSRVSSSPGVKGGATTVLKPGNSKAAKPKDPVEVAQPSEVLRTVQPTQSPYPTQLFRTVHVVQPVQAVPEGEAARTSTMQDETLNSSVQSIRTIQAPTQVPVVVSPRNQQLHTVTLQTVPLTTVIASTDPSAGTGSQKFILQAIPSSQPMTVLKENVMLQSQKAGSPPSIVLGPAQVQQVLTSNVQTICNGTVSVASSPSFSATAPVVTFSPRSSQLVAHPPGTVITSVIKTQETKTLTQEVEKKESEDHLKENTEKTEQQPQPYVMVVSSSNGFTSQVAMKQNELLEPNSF
# Summary of the method: as §1
# [4] = biological target: T3, ELK3 (Homo sapiens, UniProt P41970 1-407); details: protein: recombinant; tags: N-terminal GST; dsDNA, one strand shown
# T3 sequence: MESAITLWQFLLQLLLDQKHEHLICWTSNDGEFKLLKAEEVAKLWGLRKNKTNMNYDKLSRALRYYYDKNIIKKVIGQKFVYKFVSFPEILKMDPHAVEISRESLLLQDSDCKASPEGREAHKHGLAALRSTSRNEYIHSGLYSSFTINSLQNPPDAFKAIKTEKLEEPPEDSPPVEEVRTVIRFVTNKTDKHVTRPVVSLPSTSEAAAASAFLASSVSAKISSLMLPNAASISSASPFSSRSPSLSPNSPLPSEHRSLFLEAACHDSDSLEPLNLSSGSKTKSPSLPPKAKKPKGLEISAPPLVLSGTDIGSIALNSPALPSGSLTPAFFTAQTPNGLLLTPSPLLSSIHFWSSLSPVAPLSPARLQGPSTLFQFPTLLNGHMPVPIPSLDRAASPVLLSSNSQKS
# Summary of the method: as §1
# [5] = biological target: HSF1 (Homo sapiens, UniProt Q00613 1-529); details: protein: recombinant; tags: N-terminal GST; chain copies: 3; dsDNA, one strand shown
# Sequence of HSF1 (Q00613 whole entry): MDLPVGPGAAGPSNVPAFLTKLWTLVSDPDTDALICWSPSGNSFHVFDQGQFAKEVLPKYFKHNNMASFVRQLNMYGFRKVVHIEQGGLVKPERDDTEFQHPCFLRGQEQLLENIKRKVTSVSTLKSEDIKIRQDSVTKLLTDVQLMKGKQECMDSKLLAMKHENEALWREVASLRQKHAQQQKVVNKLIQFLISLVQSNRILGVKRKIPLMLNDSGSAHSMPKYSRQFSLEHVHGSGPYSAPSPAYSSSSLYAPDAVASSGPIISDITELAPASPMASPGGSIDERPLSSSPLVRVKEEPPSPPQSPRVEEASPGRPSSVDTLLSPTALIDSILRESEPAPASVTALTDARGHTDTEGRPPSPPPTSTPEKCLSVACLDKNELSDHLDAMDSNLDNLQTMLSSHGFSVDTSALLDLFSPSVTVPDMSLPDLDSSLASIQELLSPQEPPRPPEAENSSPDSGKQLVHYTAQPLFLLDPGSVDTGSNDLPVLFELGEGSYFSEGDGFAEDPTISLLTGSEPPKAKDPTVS
# Summary of the method: as §1
# [6] = biological target: T4, SPIC (Homo sapiens, UniProt Q8N5J4 1-248); details: protein: recombinant; tags: N-terminal GST; dsDNA, one strand shown
# T4 sequence: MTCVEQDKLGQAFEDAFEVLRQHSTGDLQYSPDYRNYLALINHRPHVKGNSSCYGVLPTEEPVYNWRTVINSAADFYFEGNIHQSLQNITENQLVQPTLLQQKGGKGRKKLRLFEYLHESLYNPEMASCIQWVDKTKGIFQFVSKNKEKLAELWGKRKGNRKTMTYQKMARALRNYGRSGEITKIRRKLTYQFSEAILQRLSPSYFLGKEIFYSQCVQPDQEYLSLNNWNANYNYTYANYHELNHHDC
# Summary of the method: as §1
# [7] = biological target: T5, ELK4 (Homo sapiens, UniProt P28324-2 1-405); details: protein: recombinant; tags: N-terminal GST; dsDNA, one strand shown
# T5 sequence: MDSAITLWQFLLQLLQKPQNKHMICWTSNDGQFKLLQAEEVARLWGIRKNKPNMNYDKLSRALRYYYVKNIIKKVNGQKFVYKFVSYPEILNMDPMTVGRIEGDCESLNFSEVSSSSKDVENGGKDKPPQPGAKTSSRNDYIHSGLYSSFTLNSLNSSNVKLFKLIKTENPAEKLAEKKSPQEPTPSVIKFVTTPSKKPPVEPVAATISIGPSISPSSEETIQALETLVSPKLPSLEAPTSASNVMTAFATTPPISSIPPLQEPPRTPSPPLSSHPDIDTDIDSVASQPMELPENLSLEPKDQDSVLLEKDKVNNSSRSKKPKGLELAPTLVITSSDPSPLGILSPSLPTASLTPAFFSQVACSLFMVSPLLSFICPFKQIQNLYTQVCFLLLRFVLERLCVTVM
# Summary of the method: as §1
# [8] = biological target: T6, ETV2 (Homo sapiens, UniProt O00321 1-342); details: protein: recombinant; tags: N-terminal GST; dsDNA, one strand shown
# T6 sequence: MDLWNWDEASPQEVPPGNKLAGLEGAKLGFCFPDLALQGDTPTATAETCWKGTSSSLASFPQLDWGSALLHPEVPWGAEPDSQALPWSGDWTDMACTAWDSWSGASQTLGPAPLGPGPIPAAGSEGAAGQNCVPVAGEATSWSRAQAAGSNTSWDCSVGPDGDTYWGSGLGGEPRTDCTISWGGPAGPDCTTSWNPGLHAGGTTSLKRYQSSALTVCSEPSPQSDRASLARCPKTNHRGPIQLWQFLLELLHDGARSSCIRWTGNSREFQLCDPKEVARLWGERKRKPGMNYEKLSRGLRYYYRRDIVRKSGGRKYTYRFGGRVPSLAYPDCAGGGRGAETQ
# Summary of the method: as §1
# [9] = biological target: CRX (Homo sapiens, UniProt O43186 1-299); details: protein: recombinant; tags: N-terminal GST; dsDNA, one strand shown
# Sequence of CRX (O43186 whole entry): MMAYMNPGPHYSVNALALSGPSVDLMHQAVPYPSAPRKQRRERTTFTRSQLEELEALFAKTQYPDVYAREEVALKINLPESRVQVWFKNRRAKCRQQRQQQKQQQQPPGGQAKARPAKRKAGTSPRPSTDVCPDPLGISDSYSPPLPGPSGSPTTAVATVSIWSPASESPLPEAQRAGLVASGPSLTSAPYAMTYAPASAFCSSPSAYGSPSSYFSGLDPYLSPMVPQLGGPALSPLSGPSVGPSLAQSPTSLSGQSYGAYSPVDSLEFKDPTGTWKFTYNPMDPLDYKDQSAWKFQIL
# Summary of the method: as §1
# [10] = biological target: T7, ERF (Homo sapiens, UniProt P50548 1-548); details: protein: recombinant; tags: N-terminal GST; dsDNA, one strand shown
# T7 sequence: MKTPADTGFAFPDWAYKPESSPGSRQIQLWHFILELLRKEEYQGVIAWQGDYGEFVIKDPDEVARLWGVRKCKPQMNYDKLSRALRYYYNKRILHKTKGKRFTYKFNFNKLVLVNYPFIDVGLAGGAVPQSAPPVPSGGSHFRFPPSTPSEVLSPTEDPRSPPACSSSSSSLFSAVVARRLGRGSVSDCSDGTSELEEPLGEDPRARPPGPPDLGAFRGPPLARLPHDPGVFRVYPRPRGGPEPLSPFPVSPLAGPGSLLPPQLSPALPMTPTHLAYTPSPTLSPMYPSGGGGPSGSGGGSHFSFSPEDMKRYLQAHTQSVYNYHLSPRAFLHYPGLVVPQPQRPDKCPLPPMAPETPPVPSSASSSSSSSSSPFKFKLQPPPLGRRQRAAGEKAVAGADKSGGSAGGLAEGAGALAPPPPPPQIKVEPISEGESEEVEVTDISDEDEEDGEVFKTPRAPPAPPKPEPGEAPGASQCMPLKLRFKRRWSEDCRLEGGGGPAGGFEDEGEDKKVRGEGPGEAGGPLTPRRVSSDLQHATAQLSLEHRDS
# Summary of the method: as §1
# [11] = biological target: T8, SPDEF (Homo sapiens, UniProt O95238 1-335); details: protein: recombinant; tags: N-terminal GST; dsDNA, one strand shown
# T8 sequence: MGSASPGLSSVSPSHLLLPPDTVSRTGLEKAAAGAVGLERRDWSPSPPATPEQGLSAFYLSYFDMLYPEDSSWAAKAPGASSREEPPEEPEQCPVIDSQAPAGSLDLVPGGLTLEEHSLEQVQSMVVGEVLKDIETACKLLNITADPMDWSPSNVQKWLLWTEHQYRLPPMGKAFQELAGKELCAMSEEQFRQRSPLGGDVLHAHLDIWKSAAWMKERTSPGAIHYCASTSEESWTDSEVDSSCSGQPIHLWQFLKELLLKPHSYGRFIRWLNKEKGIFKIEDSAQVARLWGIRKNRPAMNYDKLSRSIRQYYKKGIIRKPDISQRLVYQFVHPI
# Summary of the method: as §1
# [12] = biological target: T9, ETV7 (Homo sapiens, UniProt Q9Y603 1-341); details: protein: recombinant; tags: N-terminal GST; dsDNA, one strand shown
# T9 sequence: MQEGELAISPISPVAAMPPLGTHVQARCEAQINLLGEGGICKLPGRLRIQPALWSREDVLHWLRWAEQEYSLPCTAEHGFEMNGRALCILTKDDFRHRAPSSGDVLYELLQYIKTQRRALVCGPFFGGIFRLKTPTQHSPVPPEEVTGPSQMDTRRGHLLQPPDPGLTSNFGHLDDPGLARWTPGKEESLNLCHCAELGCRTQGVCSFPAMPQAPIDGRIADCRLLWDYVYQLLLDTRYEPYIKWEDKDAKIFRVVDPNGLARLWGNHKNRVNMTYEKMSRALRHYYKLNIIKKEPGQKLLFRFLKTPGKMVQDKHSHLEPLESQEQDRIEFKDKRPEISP
# Summary of the method: as §1
# [13] = biological target: T10, ETV3 (Homo sapiens, UniProt P41162-2 1-143); details: protein: recombinant; tags: N-terminal GST; dsDNA, one strand shown
# T10 sequence: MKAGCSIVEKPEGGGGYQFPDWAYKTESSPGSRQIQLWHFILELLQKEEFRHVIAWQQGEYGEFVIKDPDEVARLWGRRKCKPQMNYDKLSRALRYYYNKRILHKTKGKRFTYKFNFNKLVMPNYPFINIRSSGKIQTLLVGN
# Summary of the method: as §1
sequence,measurement,setting,value
CGCGAA,binding signal,[1],"1.04 fold enrichment (6-mer frequency, TF over GST control)"
same,binding signal,[2],"1.01 fold enrichment (6-mer frequency, TF over GST control)"
same,binding signal,[3],"1.03 fold enrichment (6-mer frequency, TF over GST control)"
same,binding signal,[4],"1.05 fold enrichment (6-mer frequency, TF over GST control)"
same,binding signal,[5],"1.76 fold enrichment (6-mer frequency, TF over GST control)"
same,binding signal,[6],"1.02 fold enrichment (6-mer frequency, TF over GST control)"
same,binding signal,[7],"1.08 fold enrichment (6-mer frequency, TF over GST control)"
same,binding signal,[8],"1.11 fold enrichment (6-mer frequency, TF over GST control)"
same,binding signal,[9],"1.05 fold enrichment (6-mer frequency, TF over GST control)"
same,binding signal,[10],"1.01 fold enrichment (6-mer frequency, TF over GST control)"
same,binding signal,[11],"1.01 fold enrichment (6-mer frequency, TF over GST control)"
same,binding signal,[12],"1.1 fold enrichment (6-mer frequency, TF over GST control)"
same,binding signal,[13],"1.01 fold enrichment (6-mer frequency, TF over GST control)"
